{
  "source": "the antibiotic and cytotoxicity screens of Wong et al. (2023)",
  "note": "Hit rate of the full screen: of about 39,000 compounds, about 500 (1.3%) were called active. Only a selection was taken, and actives are over-represented in it overall.",
  "data": [
    {"tested_on": "S. aureus RN4220", "test": "growth inhibition call (relative growth <= 0.2)", "settings": "50 µM", "values": [
      {"compound": "O=C(C[C@@H]1CC[C@H]2[C@@H](COC[C@@H](O)CN2S(=O)(=O)c2ccc(Cl)cc2)O1)N1CCc2ccccc2C1", "growth inhibition call": "inactive"},
      {"compound": "CCCCCC(=O)Cc1cc(O)cc(O)c1C(=O)Oc1cc(CC(=O)CCCCC)c(C(=O)O)c(OC)c1", "growth inhibition call": "active"},
      {"compound": "COC(=O)c1c(C)cc(OC(=O)c2c(C)cc(O)c(C=O)c2O)c(C)c1O", "growth inhibition call": "inactive"},
      {"compound": "O=C(C[C@H]1CC[C@@H]2[C@H](COC[C@@H](O)CN2C(=O)Nc2ccc(Cl)c(Cl)c2)O1)NCc1ccncc1", "growth inhibition call": "active"},
      {"compound": "Cc1ccc(S(=O)(=O)N(C)C[C@H]2Oc3c(NC(=O)Nc4ccc(C(F)(F)F)cc4)cccc3C(=O)N([C@H](C)CO)C[C@H]2C)cc1", "growth inhibition call": "inactive"},
      {"compound": "COc1ccc(C[C@H](N)C(=O)N[C@H]2[C@@H](O)[C@H](n3cnc4c(N(C)C)ncnc43)O[C@@H]2CO)cc1", "growth inhibition call": "active"},
      {"compound": "COc1ccc2c3c(n(c2c1)C)[C@@H](CO)N(C[C@]13CN(C1)C(=O)CN(C)C)C(=O)CN(C)C", "growth inhibition call": "inactive"},
      {"compound": "OC[C@H]1O[C@@H](OCc2ccccc2)[C@H](O)[C@@H](O)[C@@H]1O", "growth inhibition call": "inactive"},
      {"compound": "Cc1noc(C)c1NC(=O)Nc1ccc2c(c1)CC(=O)N([C@H](C)CO)C[C@H](C)[C@H](CN(C)C(=O)Nc1ccc(C(F)(F)F)cc1)O2", "growth inhibition call": "inactive"},
      {"compound": "C[C@@H]1CN([C@@H](C)CO)C(=O)c2cccc(NC(=O)Nc3ccccc3)c2O[C@@H]1CN(C)C(=O)Nc1ccc(C(F)(F)F)cc1", "growth inhibition call": "inactive"},
      {"compound": "Cc1ccc(S(=O)(=O)Nc2ccc3c(c2)C(=O)N([C@H](C)CO)C[C@@H](C)[C@H](CN(C)Cc2ccc(C(F)(F)F)cc2)O3)cc1", "growth inhibition call": "inactive"},
      {"compound": "Cc1cc2nc(C(=O)N[C@H]3CCN(C)C3)cc(-c3ccccc3Cl)c2c(C)c1-c1ccc(CO)cc1", "growth inhibition call": "active"},
      {"compound": "C[C@H](CO)N1C[C@H](C)[C@@H](CN(C)C(=O)Nc2ccc(C(F)(F)F)cc2)Oc2c(NS(C)(=O)=O)cccc2C1=O", "growth inhibition call": "inactive"},
      {"compound": "O=C1OC(c2cc(I)c(O)c(I)c2)(c2cc(I)c(O)c(I)c2)c2ccccc21", "growth inhibition call": "inactive"},
      {"compound": "CCCCc1nc(-c2ccc(OCCCN(CC)CC)cc2)cn1-c1ccc(Oc2ccc(Cl)cc2)cc1", "growth inhibition call": "active"},
      {"compound": "C[C@@H]1CCCCO[C@@H](CN(C)S(=O)(=O)c2cccs2)[C@H](C)CN([C@H](C)CO)C(=O)c2cc(NC(=O)Nc3ccc(F)cc3)ccc2O1", "growth inhibition call": "inactive"},
      {"compound": "C=C(NC(=O)C(=C)NC(=O)c1csc(C2=NC3c4csc(n4)C4NC(=O)c5csc(n5)C(C(C)(O)C(C)O)NC(=O)C5CSC(=N5)C(=CC)NC(=O)C(C(C)O)NC(=O)c5csc(n5)C3(CC2)NC(=O)C(C)NC(=O)C(=C)NC(=O)C(C)NC(=O)C(C(C)CC)NC2C=Cc3c(C(C)O)cc(nc3C2O)C(=O)OC4C)n1)C(N)=O", "note": "(stereo not given)", "growth inhibition call": "active"},
      {"compound": "Cc1ccc2sc(N(CCCN(C)C)C(=O)c3ccc(S(=O)(=O)N(C)Cc4ccccc4)cc3)nc2c1C", "growth inhibition call": "inactive"},
      {"compound": "Cc1scc2c1N(C(=O)CN1CCN(C)CC1)c1ccccc1NC2=O.Cl", "growth inhibition call": "active"},
      {"compound": "COc1ccc(NC(=O)Nc2cccc3c2O[C@H](CN(C)C(=O)Nc2ccc(C(F)(F)F)cc2)[C@@H](C)CN([C@@H](C)CO)C3=O)cc1", "growth inhibition call": "inactive"},
      {"compound": "CO[C@@H]1CN(C)C(=O)c2ccc(NC(=O)c3ccc(F)cc3)cc2OC[C@@H](C)N(C(=O)CN(C)C)C[C@@H]1C", "growth inhibition call": "inactive"},
      {"compound": "C=c1ccc(S(=O)(=O)NC[C@@H](C)O)cc1=C1NN=C2c3ccccc3C(C)=NN21", "growth inhibition call": "inactive"},
      {"compound": "Cc1noc(C)c1NC(=O)Nc1cccc2c1O[C@@H](CN(C)C(=O)Nc1ccc(C(F)(F)F)cc1)[C@H](C)CN([C@@H](C)CO)C2=O", "growth inhibition call": "active"},
      {"compound": "C[C@H](CO)N1C[C@H](C)[C@@H](CN(C)Cc2ccc(C(F)(F)F)cc2)Oc2ccc(NC(=O)C3CCCCC3)cc2C1=O", "growth inhibition call": "inactive"},
      {"compound": "C[C@H]1CCCCO[C@H](CN(C)C(=O)Nc2ccccc2)[C@@H](C)CN([C@@H](C)CO)C(=O)c2cc(NC(=O)Cc3ccccc3)ccc2O1", "growth inhibition call": "inactive"},
      {"compound": "C[C@@H]1CN([C@@H](C)CO)C(=O)c2cc(NC(=O)C3CCCCC3)ccc2O[C@@H](C)CCCCO[C@H]1CN(C)Cc1ccc(C(F)(F)F)cc1", "growth inhibition call": "inactive"},
      {"compound": "Cc1ccc(S(=O)(=O)N[C@@H]2CC[C@H](CCNC(=O)CN3CCOCC3)O[C@@H]2CO)cc1", "growth inhibition call": "inactive"},
      {"compound": "O=C(C[C@H]1CC[C@@H]2[C@H](COC[C@@H](O)CN2C(=O)Nc2ccc(C(F)(F)F)cc2)O1)NCCc1ccncc1", "growth inhibition call": "active"},
      {"compound": "O=C1C=CC(=O)N1", "growth inhibition call": "active"},
      {"compound": "C[C@@H]1CCCCO[C@@H](CN(C)C(=O)c2ccccc2)[C@@H](C)CN([C@H](C)CO)C(=O)c2cc(NC(=O)CCCCCC(=O)Nc3ccccc3N)ccc2O1", "growth inhibition call": "inactive"},
      {"compound": "COC1C(O)CC(=O)OC(C)CC=CC=CC(OC2CCC(N(C)C)C(C)O2)C(C)CC(CC=O)C1OC1OC(C)C(OC2CC(C)(O)C(O)C(C)O2)C(N(C)C)C1O", "note": "(stereo not given)", "growth inhibition call": "active"},
      {"compound": "C[C@@H]1CN([C@@H](C)CO)C(=O)c2cc(NS(C)(=O)=O)ccc2O[C@@H]1CN(C)C(=O)NC1CCCCC1", "growth inhibition call": "inactive"},
      {"compound": "CSc1ccc2c(c1)N(CCC1CCCCN1C)c1ccccc1S2.Cl", "note": "(stereo not given)", "growth inhibition call": "inactive"},
      {"compound": "COc1ccc(NC(=O)N2CCCCN3[C@H](CN(C)C(C)=O)[C@H](c4ccc(C#Cc5ccccc5)cc4)[C@@H]3C2)cc1", "growth inhibition call": "inactive"},
      {"compound": "CCC=C(C(=O)NC1C(=O)N2C(C(=O)OCOC(=O)C(C)(C)C)=C(COC(N)=O)CSC12)c1csc(N)n1.Cl", "note": "(stereo not given)", "growth inhibition call": "inactive"},
      {"compound": "Cc1noc(C)c1NC(=O)Nc1ccc2c(c1)C(=O)N([C@H](C)CO)C[C@@H](C)[C@H](CN(C)S(=O)(=O)c1ccc(Cl)cc1)OCCCC[C@@H](C)O2", "growth inhibition call": "inactive"},
      {"compound": "Cc1noc(C)c1NC(=O)Nc1ccc2c(c1)C(=O)N([C@@H](C)CO)C[C@H](C)[C@H](CN(C)C(=O)NC1CCCCC1)OCCCC[C@H](C)O2", "growth inhibition call": "inactive"},
      {"compound": "O=C1O[C@H](c2ccccc2)[C@H](c2ccccc2)N2[C@H]1[C@@H](C(=O)O)[C@]1(C(=O)Nc3ccc(C#CC4=CCCCC4)cc31)[C@H]2c1ccc(O)cc1", "growth inhibition call": "active"},
      {"compound": "CCC1OC(=O)C(C)C(OC2CC(C)(OC)C(O)C(C)O2)C(C)C(OC2OC(C)CC(N(C)C)C2O)C(C)(OC)CC(C)C(=O)C(C)C(O)C1(C)O", "note": "(stereo not given)", "growth inhibition call": "active"},
      {"compound": "C[C@@H]1CN([C@H](C)CO)C(=O)c2cccc(NC(=O)NC3CCCCC3)c2O[C@H]1CN(C)C(=O)Nc1ccc(C(F)(F)F)cc1", "growth inhibition call": "inactive"},
      {"compound": "C[C@@H]1CN([C@H](C)CO)C(=O)c2cccc(NC(=O)Nc3ccc(C(F)(F)F)cc3)c2O[C@@H]1CN(C)C(=O)Nc1cccc2ccccc12", "growth inhibition call": "inactive"},
      {"compound": "C[C@H]1CN([C@@H](C)CO)C(=O)Cc2cc(NC(=O)CCN3CCOCC3)ccc2O[C@H]1CN(C)Cc1ccccc1", "growth inhibition call": "inactive"},
      {"compound": "CC[C@H]1OC(=O)C[C@@H](O)[C@H](C)[C@@H](O[C@@H]2O[C@H](C)C[C@H](N(C)C)[C@H]2O)[C@@H](CC=O)C[C@@H](C)C(=O)/C=C/[C@]2(C)O[C@H]2[C@@H]1C", "growth inhibition call": "active"},
      {"compound": "Cc1ccc(CNS(=O)(=O)N(C)C)cc1", "growth inhibition call": "inactive"},
      {"compound": "COc1cccc(-c2cnc3c(c2)C(=O)N([C@H](C)CO)C[C@H](C)[C@H](CN(C)S(=O)(=O)c2cn(C)cn2)O3)c1", "growth inhibition call": "inactive"},
      {"compound": "C[C@@H]1CN([C@@H](C)CO)C(=O)c2cccc(NS(=O)(=O)c3ccc(F)cc3)c2O[C@H]1CN(C)C(=O)Nc1ccc(C(F)(F)F)cc1", "growth inhibition call": "inactive"},
      {"compound": "Cc1ccc(S(=O)(=O)Nc2ccc3c(c2)C(=O)N([C@@H](C)CO)C[C@H](C)[C@@H](CN(C)C(=O)Nc2ccc(C(F)(F)F)cc2)OCCCC[C@H](C)O3)cc1", "growth inhibition call": "inactive"},
      {"compound": "CCCN(C)C[C@@H]1OCCCC[C@@H](C)Oc2ccc(NC(=O)c3ccccc3)cc2C(=O)N([C@H](C)CO)C[C@@H]1C", "growth inhibition call": "inactive"},
      {"compound": "C[C@@H]1CN([C@@H](C)CO)C(=O)c2c(c3ccccc3n2C)-c2ccccc2CO[C@@H]1CN(C)Cc1cccc(C(F)(F)F)c1", "growth inhibition call": "inactive"},
      {"compound": "O=C(C[C@H]1CC[C@H]2[C@@H](COC[C@H](O)CN2C(=O)Nc2ccc(Cl)cc2)O1)NC1Cc2ccccc2C1", "growth inhibition call": "active"},
      {"compound": "Cc1noc(C)c1S(=O)(=O)Nc1ccc2c(c1)C(=O)N([C@@H](C)CO)C[C@H](C)[C@@H](CN(C)Cc1ccc3c(c1)OCO3)O2", "growth inhibition call": "inactive"},
      {"compound": "C[C@H]1CN([C@@H](C)CO)C(=O)c2ccccc2-c2ccccc2CO[C@H]1CN(C)Cc1ccccc1C(F)(F)F", "growth inhibition call": "inactive"},
      {"compound": "CC(C)CC#Cc1ccc2c(c1)O[C@H](CN(C)C(=O)Cc1cccnc1)[C@@H](C)CN([C@H](C)CO)S2(=O)=O", "growth inhibition call": "inactive"},
      {"compound": "O=C(C[C@H]1CC[C@@H](NC(=O)CN2CCOCC2)[C@H](CO)O1)NCCc1ccccc1", "growth inhibition call": "inactive"},
      {"compound": "FC(F)(F)c1cc(NC(=S)Nc2ccc(Br)cc2-c2nn[nH]n2)cc(C(F)(F)F)c1", "growth inhibition call": "active"},
      {"compound": "C[C@H](CO)N1C[C@H](C)[C@H](CN(C)C(=O)c2ccccc2)OCCCC[C@H](C)Oc2ccc(NC(=O)CCC(F)(F)F)cc2C1=O", "growth inhibition call": "inactive"},
      {"compound": "C[C@@H]1CN([C@@H](C)CO)C(=O)c2cc(NC(=O)Nc3ccc(C(F)(F)F)cc3)ccc2O[C@@H](C)CCCCO[C@@H]1CN(C)S(=O)(=O)c1cn(C)cn1", "growth inhibition call": "inactive"},
      {"compound": "CC(C)NC(=O)Nc1cccc2c1O[C@@H](CN(C)S(=O)(=O)c1ccc(F)cc1)[C@H](C)CN([C@@H](C)CO)C2=O", "growth inhibition call": "inactive"},
      {"compound": "O=C(C[C@@H]1C[C@@H]2c3cc(NS(=O)(=O)c4ccc(F)cc4)ccc3O[C@@H]2[C@H](CO)O1)NCc1cccc(F)c1", "growth inhibition call": "inactive"},
      {"compound": "CC(=O)OC[C@H]1O[C@H](n2ccc(=O)[nH]c2=O)[C@@H](OC(C)=O)[C@@H]1OC(C)=O", "growth inhibition call": "inactive"},
      {"compound": "CC(C)NC(=O)N(C)C[C@H]1Oc2ccc(NC(=O)Nc3ccc4c(c3)OCO4)cc2CC(=O)N([C@@H](C)CO)C[C@H]1C", "growth inhibition call": "inactive"},
      {"compound": "Clc1ccc(C(Cn2ccnc2)OCc2c(Cl)cccc2Cl)c(Cl)c1.O=[N+]([O-])O", "note": "(stereo not given)", "growth inhibition call": "inactive"},
      {"compound": "C[C@H](CO)N1C[C@H](C)[C@H](CN(C)C(=O)Nc2ccc(C(F)(F)F)cc2)Oc2c(NC(=O)C3CCCCC3)cccc2C1=O", "growth inhibition call": "inactive"},
      {"compound": "C[C@@H]1CN([C@@H](C)CO)C(=O)c2cc(NC(=O)Nc3ccc(C(F)(F)F)cc3)ccc2O[C@H]1CN(C)Cc1ccc(-c2ccccc2)cc1", "growth inhibition call": "inactive"},
      {"compound": "C[C@H](CO)N1C[C@H](C)[C@@H](CN(C)Cc2ccc(C(F)(F)F)cc2)OCCCC[C@H](C)Oc2ccc(NC(=O)c3ccccc3)cc2C1=O", "growth inhibition call": "inactive"}
    ]}
  ]
}
